Results published in PubChem BioAssay (EPA / NIEHS).
Records with an inconclusive call do not appear. Active and inactive are the calls of the source. How the source made its calls: active means hit-call score of the fitted dose curve at least 0.9, where 1 is the maximum; inconclusive means response in the unintended direction; inactive means score below 0.9.

Target: human Matrix Metalloproteinase-1 (MMP1), MMP1 (gene 4312) (UniProt P03956)
Experiment: NVS_ENZ_hMMP1: NovaScreen (NVS) Enzymatic Assay for human Matrix Metalloproteinase-1 (MMP1) (AID 2283181)
How it was run: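 Human MMP1 enzyme activity measured by fluorescence 1 h after dosing, cell-free, with a specific substrate. Screened in duplicate at 25 uM; hits (e.g. 30% inhibition) run in concentration-response up to 50 uM; loss of signal versus DMSO.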

human Matrix Metalloproteinase-1 (MMP1), MMP1 (gene 4312), sequence (P03956 whole entry, looked up): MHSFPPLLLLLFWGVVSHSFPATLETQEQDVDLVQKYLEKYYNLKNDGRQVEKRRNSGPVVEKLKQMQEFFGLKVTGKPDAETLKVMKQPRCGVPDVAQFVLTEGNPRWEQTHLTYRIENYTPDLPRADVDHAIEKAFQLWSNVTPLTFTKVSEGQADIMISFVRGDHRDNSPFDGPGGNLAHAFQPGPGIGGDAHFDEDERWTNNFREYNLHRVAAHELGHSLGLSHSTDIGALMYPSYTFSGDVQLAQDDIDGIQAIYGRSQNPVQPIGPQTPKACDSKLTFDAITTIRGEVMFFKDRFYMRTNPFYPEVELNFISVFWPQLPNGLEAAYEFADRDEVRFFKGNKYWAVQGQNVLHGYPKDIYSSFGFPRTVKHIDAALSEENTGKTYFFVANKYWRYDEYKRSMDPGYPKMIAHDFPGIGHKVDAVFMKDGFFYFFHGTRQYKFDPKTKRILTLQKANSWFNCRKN

| Structure (SMILES) | AC50 | outcome |
| --- | --- | --- |
| COc1ccc([N+](=O)[O-])cc1N | 10.8 µM (active) |  |
| CC(C)(c1cc(Br)c(O)c(Br)c1)c1cc(Br)c(O)c(Br)c1 |  | inactive |
| O=C(N[C@@H](Cc1ccccc1)[C@@H](O)C(=O)N1C[C@@H](O)[C@@H](O)C1)c1cc2cc(Cl)ccc2[nH]1 |  | inactive |
| Cc1c(C)c2c(c(C)c1O)CCC(C)(COc1ccc(CC3SC(=O)NC3=O)cc1)O2 (stereo not drawn) | 6.75 µM (active) |  |
| CCCCCCCCOC(=O)c1cc(O)c(O)c(O)c1 | 13.9 µM (active) |  |
| Cc1ccc([N+](=O)[O-])cc1N |  | inactive |
| O=C(O)c1cccnc1 |  | inactive |
| CCCCN1C(=O)[C@@H]([C@H](O)C2CCCCC2)NC(=O)C12CCN(Cc1ccc(Oc3ccc(C(=O)O)cc3)cc1)CC2 |  | inactive |
| CN1CCN(Cc2cc(-c3ccc4[nH]c(=O)oc4c3)co2)[C@@H](c2ccc(F)cc2)C1 | 10.5 µM (active) |  |

Target: human NIMA (Never In Mitosis Gene A)-Related Kinase 2 (NEK2), NEK2 (gene 4751) (UniProt P51955)
Experiment: NVS_ENZ_hNEK2: NovaScreen (NVS) Enzymatic Assay for human NIMA (Never In Mitosis Gene A)-Related Kinase 2 (NEK2) (AID 2283188)
How it was run: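 Cell-free NEK2 enzyme activity after 1 h exposure, read by fluorescence with electrophoretic mobility shift separating substrate and product. Primary screen in duplicate at 25 uM; actives then run as concentration series. Loss of signal versus DMSO scored.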

human NIMA (Never In Mitosis Gene A)-Related Kinase 2 (NEK2), NEK2 (gene 4751), sequence (P51955 whole entry, looked up): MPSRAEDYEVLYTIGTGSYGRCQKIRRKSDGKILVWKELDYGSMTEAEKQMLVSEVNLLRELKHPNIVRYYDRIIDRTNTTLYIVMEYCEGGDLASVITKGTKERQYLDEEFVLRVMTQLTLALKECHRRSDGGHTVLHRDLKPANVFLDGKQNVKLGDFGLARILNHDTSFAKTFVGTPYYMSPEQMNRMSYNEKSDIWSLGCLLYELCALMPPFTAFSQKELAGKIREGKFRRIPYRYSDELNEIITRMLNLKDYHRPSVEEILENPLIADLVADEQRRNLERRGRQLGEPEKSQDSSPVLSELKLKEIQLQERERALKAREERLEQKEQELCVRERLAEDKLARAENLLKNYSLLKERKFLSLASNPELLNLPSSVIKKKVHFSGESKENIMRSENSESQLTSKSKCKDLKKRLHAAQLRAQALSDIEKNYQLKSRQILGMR

| Structure (SMILES) | outcome |
| --- | --- |
| Cc1ccc2ncccc2c1 | inactive |
| O=CCCCC=O | inactive |
| CCCCC=O | inactive |

Target: human p21 Activated Kinase 4 (PAK4), PAK4 (gene 10298) (UniProt O96013)
Experiment: NVS_ENZ_hPAK4: NovaScreen (NVS) Enzymatic Assay for human p21 Activated Kinase 4 (PAK4) (AID 2283189)
How it was run: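 Cell-free recombinant human PAK4 activity assay; fluorescent substrate and product separated by electrophoretic mobility shift, read 1 h after dosing. Initially tested in duplicate at 25 uM, relative to DMSO baseline.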

human p21 Activated Kinase 4 (PAK4), PAK4 (gene 10298), sequence (O96013 whole entry, looked up): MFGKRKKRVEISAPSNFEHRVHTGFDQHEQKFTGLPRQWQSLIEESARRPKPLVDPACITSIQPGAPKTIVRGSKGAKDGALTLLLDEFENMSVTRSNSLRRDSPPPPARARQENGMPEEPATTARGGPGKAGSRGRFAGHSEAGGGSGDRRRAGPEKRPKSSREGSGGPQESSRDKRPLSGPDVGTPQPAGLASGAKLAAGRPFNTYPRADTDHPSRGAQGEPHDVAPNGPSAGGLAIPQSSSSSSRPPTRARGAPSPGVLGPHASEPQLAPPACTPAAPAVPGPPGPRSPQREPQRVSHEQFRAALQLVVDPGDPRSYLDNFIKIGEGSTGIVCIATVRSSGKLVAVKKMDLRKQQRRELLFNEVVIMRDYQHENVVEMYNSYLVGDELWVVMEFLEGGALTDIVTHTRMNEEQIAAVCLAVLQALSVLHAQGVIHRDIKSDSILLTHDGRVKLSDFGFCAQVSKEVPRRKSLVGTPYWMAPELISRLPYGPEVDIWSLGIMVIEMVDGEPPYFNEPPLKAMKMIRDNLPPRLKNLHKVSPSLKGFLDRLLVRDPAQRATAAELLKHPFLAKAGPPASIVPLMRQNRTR

| Structure (SMILES) | outcome | AC50 |
| --- | --- | --- |
| NC(=O)N1C(=O)C(C(=O)c2cc(Cl)cs2)c2cc(F)c(Cl)cc21 (stereo not drawn) | inactive |  |
| Cc1cc(Cc2ccc(N)c(C)c2)ccc1N | inactive |  |
| CC(C)c1cccc(C(C)C)c1N1C(=O)c2ccc(O)cc2C1=O | inactive |  |
| C[C@]12C[C@H](O)[C@H]3[C@@H](CCC4=CC(=O)CC[C@@]43C)[C@@H]1CC[C@@H]2C(=O)CO | inactive |  |
| CCCCCCCC[Si](OCC)(OCC)OCC | inactive |  |
| O=c1c(O)c(-c2ccc(O)c(O)c2)oc2cc(O)cc(O)c12 | inactive |  |
| CC1(C)CC(N=C=O)CC(C)(CN=C=O)C1 (stereo not drawn) |  | 25 µM (active) |
| CC[C@H]1OC(=O)[C@H](C)[C@@H](O[C@H]2C[C@@](C)(OC)[C@@H](O)[C@H](C)O2)[C@H](C)[C@@H](O[C@@H]2O[C@H](C)C[C@H](N(C)C)[C@H]2O)[C@](C)(O)C[C@@H](C)C(=O)[C@H](C)[C@@H](O)[C@]1(C)O | inactive |  |
| CC/C(=C\C(=N/O)C(N)=O)C(C)[N+](=O)[O-] (stereo not drawn) | inactive |  |
| O=C1O[C@H]([C@H](O)CO)C(O)=C1O | inactive |  |
| Cc1ccc2oc(CN(Cc3ccccc3)C(=O)Nc3c(F)cc(F)cc3F)c(-c3ccc(Cl)cc3)c2c1 | inactive |  |
| Cc1[nH]cnc1C[C@H]1CCc2c(C)c3ccccc3n2C1=O | inactive |  |
| O=[Si]=O | inactive |  |
| O=C(O)[C@H](O)[C@@H](O)C(=O)O | inactive |  |

Target: human Phosphatase and Tensin Homolog (PTEN), PTEN (gene 5728) (UniProt P60484)
Experiment: NVS_ENZ_hPTEN: NovaScreen (NVS) Enzymatic Assay for human Phosphatase and Tensin Homolog (PTEN) (AID 2283203)
How it was run: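 Cell-free recombinant human PTEN with fluorescent substrate; product separated by electrophoretic mobility shift and read by fluorescence 1 h after dosing. Primary screen in duplicate at 25 uM, actives followed in concentration series versus DMSO.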

human Phosphatase and Tensin Homolog (PTEN), PTEN (gene 5728), sequence (P60484 whole entry, looked up): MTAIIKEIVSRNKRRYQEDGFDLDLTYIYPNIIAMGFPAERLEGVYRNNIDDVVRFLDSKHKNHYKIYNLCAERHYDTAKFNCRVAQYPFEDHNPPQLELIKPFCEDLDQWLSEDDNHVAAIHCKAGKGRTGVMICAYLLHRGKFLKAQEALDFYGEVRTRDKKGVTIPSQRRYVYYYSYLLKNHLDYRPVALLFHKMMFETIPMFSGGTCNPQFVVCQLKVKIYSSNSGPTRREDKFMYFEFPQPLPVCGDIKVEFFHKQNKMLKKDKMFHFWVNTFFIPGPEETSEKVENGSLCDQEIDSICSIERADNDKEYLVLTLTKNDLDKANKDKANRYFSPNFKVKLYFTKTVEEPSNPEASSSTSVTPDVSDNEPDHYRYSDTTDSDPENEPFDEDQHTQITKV

| Structure (SMILES) | AC50 | outcome |
| --- | --- | --- |
| NC(=O)N1C(=O)C(C(=O)c2cc(Cl)cs2)c2cc(F)c(Cl)cc21 (stereo not drawn) | 25 µM (active) |  |
| Fc1ccc(Br)cc1 |  | inactive |
| N#Cc1ccc(CC(=NNC(=O)Nc2ccc(OC(F)(F)F)cc2)c2cccc(C(F)(F)F)c2)cc1 |  | inactive |
| CN(C)C(=S)SC(=S)N(C)C | 18.9 µM (active) |  |
| CCCCC/C=C/C=C/C=O | 25 µM (active) |  |
| CCC(=O)OCC=Cc1ccccc1 |  | inactive |
| NC(=O)c1ccccc1Cl |  | inactive |
| CC(c1cc(C(C)(C)C)cc(C(C)(C)C)c1O)c1cc(C(C)(C)C)cc(C(C)(C)C)c1O | 5.29 µM (active) |  |
| Cc1ccc2ncccc2c1 |  | inactive |
| C=CC(=O)OCC(Br)CBr (stereo not drawn) |  | inactive |
| Cc1nc(C)nc(N2C[C@@H](C)N(c3ccnc([C@@H](C)O)n3)[C@@H](C)C2)n1 |  | inactive |
| C=C(C)CCCC |  | inactive |
| CCOC(C=C(C)CCC=C(C)C)OCC |  | inactive |
| CCCCCCCCCCCCCCCC |  | inactive |

Target: rat Monoamine Oxidase, MAO-B, Central (MAOBC), Maob (gene 25750) (UniProt P19643)
Experiment: NVS_ENZ_rMAOBC: NovaScreen (NVS) Enzymatic Assay for rat Monoamine Oxidase, MAO-B, Central (MAOBC) (AID 2283238)
How it was run: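 Compounds were first tested in duplicate at 25 uM against MAO-B from rat brain tissue; those passing the inhibition threshold were retested in concentration series up to 50 uM. Radiodetection by scintillation counting at 1.17 h, analysed against DMSO baseline.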

rat Monoamine Oxidase, MAO-B, Central (MAOBC), Maob (gene 25750), sequence (P19643 whole entry, looked up): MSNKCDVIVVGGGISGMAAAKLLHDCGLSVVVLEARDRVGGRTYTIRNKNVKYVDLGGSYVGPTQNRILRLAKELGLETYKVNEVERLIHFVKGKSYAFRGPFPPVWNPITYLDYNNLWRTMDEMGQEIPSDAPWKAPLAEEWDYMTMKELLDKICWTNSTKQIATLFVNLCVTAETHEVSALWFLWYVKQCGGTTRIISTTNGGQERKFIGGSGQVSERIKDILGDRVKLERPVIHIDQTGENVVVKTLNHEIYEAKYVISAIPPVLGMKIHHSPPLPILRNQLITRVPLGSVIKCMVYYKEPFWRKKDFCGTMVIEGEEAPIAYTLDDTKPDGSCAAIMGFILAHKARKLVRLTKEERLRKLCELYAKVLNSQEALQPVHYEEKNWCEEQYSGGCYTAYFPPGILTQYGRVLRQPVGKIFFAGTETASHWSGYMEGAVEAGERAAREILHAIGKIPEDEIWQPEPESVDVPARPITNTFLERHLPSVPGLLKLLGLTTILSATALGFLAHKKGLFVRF

| Structure (SMILES) | AC50 | outcome |
| --- | --- | --- |
| COc1ccc([N+](=O)[O-])cc1N | 25 µM (active) |  |
| O=C(N[C@@H](Cc1ccccc1)[C@@H](O)C(=O)N1C[C@@H](O)[C@@H](O)C1)c1cc2cc(Cl)ccc2[nH]1 |  | inactive |
| Cc1c(C)c2c(c(C)c1O)CCC(C)(COc1ccc(CC3SC(=O)NC3=O)cc1)O2 (stereo not drawn) | 25 µM (active) |  |
| CCCCCCCCOC(=O)c1cc(O)c(O)c(O)c1 |  | inactive |
| Cc1ccc([N+](=O)[O-])cc1N | 14.7 µM (active) |  |
| CC1(C)CC(N=C=O)CC(C)(CN=C=O)C1 (stereo not drawn) |  | inactive |
| O=C(O)c1cccnc1 |  | inactive |
| CC/C(=C\C(=N/O)C(N)=O)C(C)[N+](=O)[O-] (stereo not drawn) | 37.8 µM (active) |  |
| CN1CCN(Cc2cc(-c3ccc4[nH]c(=O)oc4c3)co2)[C@@H](c2ccc(F)cc2)C1 | 10.6 µM (active) |  |

Target: rat Monoamine Oxidase, MAO-B, Peripheral (MAOBP), Maob (gene 25750) (UniProt P19643)
Experiment: NVS_ENZ_rMAOBP: NovaScreen (NVS) Enzymatic Assay for rat Monoamine Oxidase, MAO-B, Peripheral (MAOBP) (AID 2283242)

rat Monoamine Oxidase, MAO-B, Peripheral (MAOBP), Maob (gene 25750), sequence (P19643 whole entry, looked up): as above

| Structure (SMILES) | AC50 | outcome |
| --- | --- | --- |
| Cc1ccc([N+](=O)[O-])cc1N | 26.1 µM (active) |  |
| CCCCN1C(=O)[C@@H]([C@H](O)C2CCCCC2)NC(=O)C12CCN(Cc1ccc(Oc3ccc(C(=O)O)cc3)cc1)CC2 |  | inactive |
| Cc1[nH]cnc1C[C@H]1CCc2c(C)c3ccccc3n2C1=O | 22.2 µM (active) |  |
| CN1CCN(Cc2cc(-c3ccc4[nH]c(=O)oc4c3)co2)[C@@H](c2ccc(F)cc2)C1 | 10.1 µM (active) |  |
